Source: PubChem BioAssay (National Center for Advancing Translational Sciences (NCATS))
G9a block = blocks human histone lysine methyltransferase G9a; Q96KQ7; G9a H3K9 monomethylation, AlphaScreen, 2 h; Potency, µM (highest dose often 102 µM), hits mostly inhibitors; 8.8% of 350,000 active; AID 504332; further: nearly all actives have a fitted effect of over 75% in size
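Methyltransferase reactions run at room temperature for 2 h (20 nM enzyme, 500 nM biotin-H3K9 peptide, 20 uM SAM) after a 15 min compound preincubation; product detected by AlphaScreen beads and anti-H3K9me1 antibody.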
L3MBTL1 block = L3MBTL1 (human) inhibition. Q9Y468. AlphaScreen L3MBTL1–H3K9me1 peptide binding. Potency, µM (titrated, usually from 57.1 µM), most hits filed as inhibitors. 0.66% of 230,000 active; further: nearly all actives have a fitted effect of over 60% in size
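Displacement of a biotinylated histone H3(1-15) peptide monomethylated at Lys9 (75 nM) from L3MBTL1 (50 nM) was measured by AlphaScreen after a 30 min room-temperature compound incubation; cefsulodin titration served as intraplate control.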
HP1b binding inh = blocks HP1-beta chromodomain binding to methylated histone tails; AID 540317; 0.56% of 390,000 active; P83916; Potency, µM (titrated, usually from 114 µM), most hits filed as inhibitors; AlphaScreen HP1-beta / biotin-H3K9me3 peptide binding; further: nearly all actives have a fitted effect of over 70% in size
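AlphaScreen: HP1-beta (50 nM) preformed 30 min with biotin-H3(1-18)K9me3 peptide (50 nM) in PBS pH 7.4, 0.01% Tween-20. Compound added for 30 min at RT, then streptavidin donor/nickel chelate acceptor beads (10 ug/mL) for 30 min.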
BAZ2B inh = blocks human BAZ2B. Q9UIF8. AlphaScreen BAZ2B-H3K14Ac peptide displacement. Potency, µM (titrated, usually from 114 µM), usual class: inhibitors. 4.4% of 360,000 active; further: nearly all actives have a fitted effect of over 60% in size
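AlphaScreen displacement of biotin-H3(5-23)K14Ac peptide (50 nM final) from BAZ2B (50 nM final) in PBS pH 7.4, 0.01% Tween-20; complex preformed 30 min RT, then compounds (top 110 uM) 30 min RT, beads 20 min dark.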
JMJD2A Tudor = inhibitors of human JMJD2A Tudor domain; O75164; AlphaScreen JMJD2A-Tudor / H3K4me3 peptide binding; Potency, µM (titrated, usually from 114 µM), most hits filed as inhibitors; 4.4% of 390,000 active; further: nearly all actives have a fitted effect of over 50% in size
Target sequence (O75164 whole entry, looked up, the tested form may be a part): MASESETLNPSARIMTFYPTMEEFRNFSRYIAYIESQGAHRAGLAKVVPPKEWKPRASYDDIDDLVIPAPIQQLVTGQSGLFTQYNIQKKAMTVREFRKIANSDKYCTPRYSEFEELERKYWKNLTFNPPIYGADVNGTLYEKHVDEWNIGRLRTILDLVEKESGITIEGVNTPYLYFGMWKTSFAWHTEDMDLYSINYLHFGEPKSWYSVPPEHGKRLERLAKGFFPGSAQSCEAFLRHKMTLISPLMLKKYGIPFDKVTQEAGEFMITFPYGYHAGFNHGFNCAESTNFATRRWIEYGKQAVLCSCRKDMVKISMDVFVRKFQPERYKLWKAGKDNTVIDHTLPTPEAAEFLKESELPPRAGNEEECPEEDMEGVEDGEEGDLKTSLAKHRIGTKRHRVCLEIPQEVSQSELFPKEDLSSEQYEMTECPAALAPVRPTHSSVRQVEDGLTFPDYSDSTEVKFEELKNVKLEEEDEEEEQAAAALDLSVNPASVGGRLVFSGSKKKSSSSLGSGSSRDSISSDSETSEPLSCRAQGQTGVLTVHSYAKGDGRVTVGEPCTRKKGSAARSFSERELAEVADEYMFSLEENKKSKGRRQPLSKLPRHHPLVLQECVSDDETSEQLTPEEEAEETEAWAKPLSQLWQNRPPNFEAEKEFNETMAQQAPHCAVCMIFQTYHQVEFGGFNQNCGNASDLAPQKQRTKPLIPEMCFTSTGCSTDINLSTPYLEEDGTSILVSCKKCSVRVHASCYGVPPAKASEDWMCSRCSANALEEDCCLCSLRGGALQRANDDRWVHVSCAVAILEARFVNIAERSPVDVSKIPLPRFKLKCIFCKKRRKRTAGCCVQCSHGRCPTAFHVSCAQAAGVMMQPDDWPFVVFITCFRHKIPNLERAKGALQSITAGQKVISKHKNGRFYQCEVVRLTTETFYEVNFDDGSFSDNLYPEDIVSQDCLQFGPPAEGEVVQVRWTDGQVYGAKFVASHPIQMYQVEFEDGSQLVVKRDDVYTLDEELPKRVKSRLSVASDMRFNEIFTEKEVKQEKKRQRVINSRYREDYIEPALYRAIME
Sfp inh = Sfp phosphopantetheinyl transferase inhibition | Q9F4F7 | AID 1490 | Potency, µM, most hits filed as inhibitors | 3.5% of 310,000 active | Biochemical Sfp PPTase activity, qHTS;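 further: the enzyme is Sfp with the accession as filed and its product quenches rhodamine fluorescence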
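Step 1, compound plus 15 nM Sfp-PPTase, 15 min, room temperature. Step 2, add rhodamine-CoA (5 uM) and BHQ-2-YbbR (12.5 uM). Step 3, read 525/598 nm fluorescence at 0 and 30 min.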
A number is an active result; – = inactive; ? = inconclusive; · = not tested or not shown; ! = not confirmed by another sample; [ ] = another dose, or the depositor's remark. This is a sample that favours compounds with a hit; in the whole collection about 12% have one here. The call rests on the fitted dose curve; in most records, active means well fitted curve in the direction sought with a large enough effect; inconclusive means small, poorly fitted or top-dose-only effect, or another doubt; inactive means no such curve, though single readings can be large; an effect the other way counts as inactive or inconclusive.

SMILES	G9a block	L3MBTL1 block	HP1b binding inh	BAZ2B inh	JMJD2A Tudor	Sfp inh
COc1ccc(C(=O)CC2(CC(=O)c3ccc(OC)cc3)C(=O)N(C)C(=O)N(C)C2=O)cc1	39.8µM	·	–	–	–	–
COC(=O)C1=C(c2cc3ccccc3o2)C[C@@H]2CC[C@H]1N2C(=O)NCCNC(C)=O	·	·	–	·	–	·
CCCCn1c(O)c(C=NCCN2CCCCC2)c(=O)[nH]c1=O	79µM	–	–	–	–	–
CN(C)P(=NC(=S)c1cccn1C)(N(C)C)N(C)C	10µM	·	–	?	40µM	–
C=CCN1C(=O)NC(=O)/C(=C/c2cccn2C)C1=O	50µM	–	–	–	–	–
O=C1c2ccccc2C(=O)N1SC1CCCCC1	2µM	–	–	–	?	10µM
O=C(O)[C@@H]1CCN1	–	·	·	·	·	·
O=C1CC(c2ccccc2)CC(O)=C1C=NCCN1CCN(C(=O)Cc2ccccc2)CC1 (stereo unspecified)	79.4µM	·	–	–	–	–
Cc1ccc(Cl)cc1N1CCN(C(=O)C2CCN(Cc3nc(-c4ccc(Cl)cc4)oc3C)CC2)CC1	?	·	–	8.9µM	?	·
Cc1nc(-c2ccc(-c3ccc(C(=O)N4CCc5cc6c(cc54)C4(CCN(C)CC4)CO6)cc3)c(C)c2)no1	–[12.7 µM]	·	·	·	·	63µM
O=C(O)c1cc(S(=O)(=O)Nc2ccccc2C(=O)O)ccc1O	·	–	–	–	–[11.4 µM]	–
N#CC1=C(N)Oc2n[nH]c(-c3ccccc3)c2C1c1cccc(OC(=O)N2CCOCC2)c1 (stereo unspecified)	?	–	–	–	–	–
COc1ccc(NC(=O)c2ccco2)cc1NC(=O)COc1cc(C)cc(C)c1	–	·	–	–	–	·
CNC1C2CN3CCC(O2)C13 (stereo unspecified)	·	·	·	·	·	–
C#CCN1CC(=O)N(COC(=O)[C@@H]2[C@@H](C=C(C)C)C2(C)C)C1=O	–	·	·	·	·	–
CCN1C[C@]2(C)CC[C@H](OC)[C@@]34[C@@H]2[C@H](OC(C)=O)[C@]2(OCO[C@@]25C[C@@H](OC)[C@@H]2C[C@@]3(O)[C@H]5[C@@H]2OC)[C@H]14	–[21.5 µM]	·	·	·	·	–
CCCOP(=O)(OCCC)C(Nc1ccc(C(C)C)cc1)c1ccc([N+](=O)[O-])cc1 (stereo unspecified)	?	–	–	56µM	?	–
COc1ccc(-n2c(O)c(/C=C3\C=Nc4ccc(Br)cc43)c(=O)[nH]c2=O)cc1	–	·	–	–	–	–
CN(C)C(=O)Oc1ccc(C(=O)c2ccccc2)cc1	–	–	–	–	–	–
c1ccc(CN2CCN(Cc3ccc4ccccc4c3)CC2)cc1	1.4µM	–	?	28µM	0.79µM	–
O=C(NC1(C(F)(F)F)Oc2ccc(Cl)cc2O1)N1CCC2(CC1)OCCO2 (stereo unspecified)	?	·	–	79µM	32µM	79µM
NC1CC1c1ccccc1 (stereo unspecified)	–	·	·	·	·	·
NCCc1ccccn1	–	·	·	·	·	–
Cn1cc2c([N+](=O)[O-])cc([N+](=O)[O-])cc2n1	79µM	–	·	?	·	–
COc1ccccc1CNCCc1ccc(F)cc1	–	·	?	50µM	32µM	–
SMILES	G9a block	L3MBTL1 block	HP1b binding inh	BAZ2B inh	JMJD2A Tudor	Sfp inh
CC1=C(C(=O)O)N2C(=O)[C@@H](NC(=O)CCCC(=O)O)[C@H]2SC1	–	–	–	–	–	5.01µM
COC(=O)c1ccccc1N=Cc1c(O)[nH]c(=S)[nH]c1=O	?	–	–	–	–[11.4 µM]	–
CCOC(=O)c1c(NC(=O)c2ccc(OC)cc2)sc2c1CCCCC2	?	·	–	–	–	·
CCN1C(=O)C(=Cc2ccc(C)s2)C(=O)N(CC)C1=S	35µM	–	40µM	45µM	25µM	?
Cc1cccc(N2C(=O)/C(=C/c3ccc(CN(CCC#N)S(C)(=O)=O)o3)C(=O)NC2=S)c1	?	·	?	50µM	50µM	13µM
O=[N+]([O-])c1ccc(N2CCCC(C(F)(F)F)C2)c2ccncc12 (stereo unspecified)	50µM	·	?	?	?	–
COC(=O)N1CCN(C(=O)Cc2ccc(Cl)c(Cl)c2)[C@H](CN2CCCC2)C1	·	·	·	·	·	–
Nc1c2c(nc3sc4c(c13)CCCCC4)CCCC2	?	–	–	–	–	–
O=C1NC(=O)C(=CN2CCc3ccccc32)C(=O)N1	13µM	–	–	–	–	–
CN(C)C1C(=O)C(C(N)=O)=C(O)C2(O)C(=O)C3=C(O)c4c(O)cccc4C(C)(O)C3C(O)C12 (stereo unspecified)	·	·	–	2µM	–	56.2µM
Fc1ccc(CCNCc2ccc(Cl)c(Cl)c2)cc1	–[12.7 µM]	–	–	–	–	–
CCCCn1c(=O)c(C(=O)Nc2ccccc2N)c(O)c2ccccc21	·	–	–	50µM	–	–
c1ccc(N2CC[C@@]3(CCCNC3)C2)cc1	–[12.7 µM]	·	·	·	·	?
CCCCn1c(O)c(C(CC)=NCCN2CCOCC2)c(=O)[nH]c1=O	?	·	–	?	–	–
CCOP(=O)(OCC)C1(O)C(=O)Nc2ccccc21 (stereo unspecified)	–	–	–	–	–	–
C=C(C)[C@]12C[C@@H](C)[C@@]34OC(Cc5ccccc5)(O[C@@H]1[C@@H]3C=C(COC(=O)Cc1cc(I)c(O)c(OC)c1)C[C@]1(O)C(=O)C(C)=C[C@@H]41)O2	–	·	·	·	·	–
COc1ccc(OCc2n[nH]c(=S)n2Cc2ccco2)cc1	2.82µM	·	?	?	?	–
O=C(O)c1ccccc1NS(=O)(=O)c1cccc(N=Nc2c(O)[nH]c(=S)[nH]c2=O)c1	50.1µM	–	–	–	–	·
C#CCOCCOCCOCCNc1nc(N2CCN(C(=O)CCCCCCCCCCNC(=O)[C@H]([C@@H](C)CC)n3cc(CCCCN=C(N)N)nn3)CC2)nc(N2CCN(C(=O)CCCCCCCCCCNC(=O)[C@H](CO)n3cc(CCCCCN)nn3)CC2)n1	–[2.33 µM]	–	?	50µM	56µM	·
O=C1/C(=C/c2ccc([N+](=O)[O-])cc2)N2CCC1CC2	11µM	–	–	?	–	–
C[C@@H](C(=O)OC1C[C@H]2CC[C@@H](C1)N2C)c1ccc(Br)cc1 (stereo partly specified)	·	·	·	·	·	–
O=C1NC(=O)C(=Cc2ccccc2[N+](=O)[O-])C(=O)N1	·	·	–	·	–	·
O=C1CC(=O)N(Cc2ccccc2)C(=S)N1	79.4µM	·	–	–	–	–
COc1cc2c(cc1/C=C/[N+](=O)[O-])OCO2	?	·	–	–	–	–
CCCCCCNC(=O)N[C@H](Cc1ccc(O)cc1)C(=O)NCCC[C@H]1CN2C(=NC[C@H]2CCC)N1CC1CCC1	–[12.7 µM]	·	·	79µM	·	7.9µM
SMILES	G9a block	L3MBTL1 block	HP1b binding inh	BAZ2B inh	JMJD2A Tudor	Sfp inh
CCCC1COC(Cn2cncn2)(c2ccc(Cl)cc2Cl)O1 (stereo unspecified)	–	–	–	–	–	?
CCOP(=O)(Cc1ccc(C#N)o1)OCC	?	–	–	–	–	–
COc1ccc(/C=C2/C(=O)N(c3ccccc3)N=C2C)cc1	·	·	50µM	·	20µM	·
CCCN(CCC)[C@H]1CCc2c(F)ccc(O)c2C1	50µM	·	·	·	·	·
CCCC(C)C1(CC)C(=O)N=C(S)NC1=O (stereo unspecified)	·	·	·	·	·	–
O=C1NC(=O)N(c2ccc(Cl)cc2)C(=O)/C1=C\c1ccc(Sc2nc3ccccc3[nH]2)o1	3.16µM	?	39.8µM	28.2µM	10µM	70.8µM
CSc1ccc(CN2CCN(C(=O)Cc3ccccc3)CC2)cc1	·	·	?	·	20µM	·
Nc1nccc(-c2c(-c3ccc(F)cc3)ncn2C2CCNCC2)n1	·	·	·	·	·	–
